Assay results from PubChem BioAssay.
Activity calls are given as the source filed them.

Columns and labels:
[1] = tested on: Human papillomavirus type 1a protein E7 (residues 44-93); assay: small molecules binding HPV E7 44-93 – biochemical, small-molecule microarray, residues 44-93, 635 nm fluorescence, primary screen (AID 1108); conditions: fluorescence 635 nm, higher = more signal;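 further: E7 fragment applied at 1 µg/mL in TBST for 1 h at 4 C; score combines spot fluorescence with its signal to noise ratio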
[2] = hepatitis C replication reporter changes, two-sided – Huh7 cells, luciferase reporter, HCV replication inhibitor project, primary screen (AID 1109); conditions: Huh7 HCV replicon luciferase reporter, 48 h; higher = more signal;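 further: huh7 hepatoma cells harbouring a luciferase neomycin HCV replicon reporter; luciferase luminescence as measure of HCV replicon replication; test concentration not given here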
[3] = target: Left-right determination factor 2 (Homo sapiens) (UniProt O00292); assay: small molecules binding LEFTY2 protein – biochemical, small-molecule microarray, 635 nm fluorescence scan, primary screen (AID 1110); conditions: higher = more signal
Left-right determination factor 2 (Homo sapiens), sequence (O00292 whole entry, looked up): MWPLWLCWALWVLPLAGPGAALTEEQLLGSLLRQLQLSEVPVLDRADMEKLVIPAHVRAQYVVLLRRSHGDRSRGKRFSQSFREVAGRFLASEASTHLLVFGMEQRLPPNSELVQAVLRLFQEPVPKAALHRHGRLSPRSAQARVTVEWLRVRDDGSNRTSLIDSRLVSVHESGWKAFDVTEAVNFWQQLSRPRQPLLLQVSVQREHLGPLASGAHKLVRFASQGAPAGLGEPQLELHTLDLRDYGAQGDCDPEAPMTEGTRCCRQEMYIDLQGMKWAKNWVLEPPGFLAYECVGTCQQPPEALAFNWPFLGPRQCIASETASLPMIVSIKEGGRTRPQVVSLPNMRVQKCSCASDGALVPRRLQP

[4] = target: Calmodulin-1 (Homo sapiens) (UniProt P0DP23); assay: small molecules binding calmodulin-1 with EGTA – biochemical, small-molecule microarray, Cy5-labelled CALM1, profiling panel (AID 1111); conditions: Cy5-CALM1 binding fluorescence, higher = more signal;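 further: labelled calmodulin applied in Tris saline Tween buffer holding calcium plus EGTA and DTT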
[5] = target: Calmodulin-1 (Homo sapiens) (UniProt P0DP23); assay: small molecules binding Ca-loaded calmodulin-1 – biochemical, small-molecule microarray, Cy5-labelled CALM1, plus calcium, artefact control for SMM control-protein annotation, profiling panel (AID 1112); conditions: Cy5-CALM1 binding fluorescence, higher = more signal;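 further: score merges spot fluorescence with signal to noise from triplicate slides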
[6] = probe aWnt5a binding to arrayed compounds – biochemical, biotinylated probe, 635/667 nm fluorescence, primary screen (AID 1113); conditions: small-molecule microarray, higher = more signal;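 further: score merges 667 nm fluorescence intensity with signal-to-noise per printed feature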
[7] = probe aShh binding to arrayed compounds – biochemical, biotinylated probe, 635/667 nm fluorescence, primary screen (AID 1114); conditions: small-molecule microarray, higher = more signal;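 further: probe is biotin-labelled aShh protein from a stem cell growth factor screen; measures binding of labelled protein to compounds printed on the slide; score merges feature fluorescence at 667 nm with signal-to-noise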
[8] = probe aNog binding to arrayed compounds – biochemical, biotinylated probe, 635/667 nm fluorescence, primary screen (AID 1115); conditions: small-molecule microarray, higher = more signal;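 further: probe is biotinylated aNog protein used at 0.15 µg/mL for 1 h at 4 C; z-score combines 667 nm fluorescence of each spot with its signal to noise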
[9] = target: Torsin-1A-interacting protein 1 (Homo sapiens) (UniProt Q5JTV8); assay: compound microarray binding of lysate hLAP1 – cell lysate, small-molecule microarray, COS7 lysate, 635/667 nm fluorescence, primary screen (AID 1116); conditions: 635 nm fluorescence, higher = more signal
Torsin-1A-interacting protein 1 (Homo sapiens), sequence (Q5JTV8 whole entry, looked up): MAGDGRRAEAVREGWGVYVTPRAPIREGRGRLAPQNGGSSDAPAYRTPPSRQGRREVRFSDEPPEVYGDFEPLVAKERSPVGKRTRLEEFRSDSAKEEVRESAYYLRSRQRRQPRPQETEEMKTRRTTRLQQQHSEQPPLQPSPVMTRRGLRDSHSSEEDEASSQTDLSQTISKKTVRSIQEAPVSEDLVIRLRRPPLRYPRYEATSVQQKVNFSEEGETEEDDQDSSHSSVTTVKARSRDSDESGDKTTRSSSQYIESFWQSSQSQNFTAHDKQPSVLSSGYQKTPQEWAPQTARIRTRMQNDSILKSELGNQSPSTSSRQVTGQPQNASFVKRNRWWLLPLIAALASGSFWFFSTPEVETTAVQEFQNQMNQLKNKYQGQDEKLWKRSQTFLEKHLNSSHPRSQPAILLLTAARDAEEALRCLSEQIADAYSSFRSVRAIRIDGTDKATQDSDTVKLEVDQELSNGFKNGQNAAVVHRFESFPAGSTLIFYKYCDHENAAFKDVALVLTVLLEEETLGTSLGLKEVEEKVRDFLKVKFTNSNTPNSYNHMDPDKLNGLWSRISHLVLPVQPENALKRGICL

[10] = target: Alpha-bungarotoxin (Bungarus multicinctus) (UniProt P60615); assay: compounds binding labelled alpha-BTX control protein – biochemical, small-molecule microarray, Alexa647 label, 635/667 nm fluorescence, artefact control for SMM control protein annotation, profiling panel (AID 1117); conditions: alpha-BTX-A647 binding fluorescence, higher = more signal
Alpha-bungarotoxin (Bungarus multicinctus), sequence (P60615 whole entry, looked up): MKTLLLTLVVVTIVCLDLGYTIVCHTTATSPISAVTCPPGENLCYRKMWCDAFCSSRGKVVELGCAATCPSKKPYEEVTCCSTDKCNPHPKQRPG

Albumin (Bos taurus) = Albumin (Bos taurus) (UniProt P02769); assay: compounds binding labelled BSA control protein – biochemical, small-molecule microarray, Alexa647 label, 635/667 nm fluorescence, artefact control for SMM control protein annotation, profiling panel (AID 1118); conditions: BSA-A647 binding, fluorescence 635 nm, higher = more signal;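 further: score merges 667 nm emission intensity and signal-to-noise per printed compound spot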
Albumin (Bos taurus), sequence (P02769 whole entry, looked up): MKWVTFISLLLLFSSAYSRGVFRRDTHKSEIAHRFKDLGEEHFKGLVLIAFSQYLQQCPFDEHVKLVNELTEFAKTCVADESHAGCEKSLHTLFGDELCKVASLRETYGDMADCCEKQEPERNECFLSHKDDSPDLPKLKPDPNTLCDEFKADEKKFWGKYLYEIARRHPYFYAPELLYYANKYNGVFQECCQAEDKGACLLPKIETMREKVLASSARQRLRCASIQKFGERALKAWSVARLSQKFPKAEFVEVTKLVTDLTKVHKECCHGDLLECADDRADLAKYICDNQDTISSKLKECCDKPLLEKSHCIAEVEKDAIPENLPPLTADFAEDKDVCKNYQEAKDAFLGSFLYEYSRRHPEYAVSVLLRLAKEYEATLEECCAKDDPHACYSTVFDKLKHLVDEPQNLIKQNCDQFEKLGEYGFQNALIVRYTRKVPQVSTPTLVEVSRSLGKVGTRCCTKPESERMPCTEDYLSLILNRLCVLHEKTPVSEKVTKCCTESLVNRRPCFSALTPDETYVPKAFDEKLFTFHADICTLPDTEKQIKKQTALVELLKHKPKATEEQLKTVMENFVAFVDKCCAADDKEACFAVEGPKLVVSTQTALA

[11] = probe aXIP binding to arrayed compounds – biochemical, NeuroSMM set, 635/667 nm fluorescence, primary screen (AID 1119); conditions: small-molecule microarray, higher = more signal, called active from +8 up or from −8 down;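 further: probe is the protein aXip251-270 applied at 1 µg/mL to compound-printed slides; binding of probe to printed compounds measured as 667 nm fluorescence plus signal to noise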
[12] = probe aNOTCH3 binding on compound microarray – biochemical, small-molecule microarray, 635/667 nm fluorescence, primary screen (AID 1120); conditions: higher = more signal;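 further: probe is a biotin-tagged antibody raised against NOTCH3 rather than NOTCH3 protein; score merges spot fluorescence near 667 nm with spot signal to noise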
[13] = probe aNOTCH2 binding on compound microarray – biochemical, small-molecule microarray, 635/667 nm fluorescence, primary screen (AID 1121); conditions: higher = more signal;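 further: score merges feature fluorescence read at 667 nm with its signal to noise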
[14] = target: Carbonic anhydrase 2 (Homo sapiens) (UniProt P00918); assay: compounds binding carbonic anhydrase 2 – biochemical, small-molecule microarray, Alexa647-labelled CAII, profiling panel (AID 1122); conditions: CAII-A647 binding fluorescence, higher = more signal
[15] = COS7 lysate on small-molecule microarray, probe aHis, 635 nm (AID 1123); conditions: COS7 cell lysate, fluorescence, higher = more signal;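 further: z-score combines 667nm fluorescence intensity with signal-to-noise per printed compound spot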
[16] = probe aLAP1 signal on lysate-treated microarray – cell lysate, small-molecule microarray, COS7 lysate, primary screen (AID 1124); conditions: probe aLAP1, fluorescence, higher = more signal;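 further: lysate comes from COS7 cells expressing LAP1 and is applied at 0.3 µg/mL; score merges spot fluorescence near 667 nm with signal-to-noise over triplicate slides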
Sam68 (KHDRBS1) = assay: compounds binding KHDRBS1 protein – biochemical, small-molecule microarray, 635 nm fluorescence, primary screen (AID 1125); conditions: higher = more signal;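 further: score merges 667 nm channel intensity with signal to noise over triplicate slides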
[17] = tested on: Chordin-like protein 2 (CHRDL2); assay: compounds binding chordin-like 2 – biochemical, small-molecule microarray, 635 nm fluorescence, primary screen (AID 1126); conditions: fluorescence 635 nm, higher = more signal;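 further: printed compound slides probed with Chrdl2 protein at 4 µg/mL for 1 h at 4 C; score merges 667 nm emission intensity with signal to noise over three replicate slides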
[18] = target: Concanavalin-A (Canavalia ensiformis) (UniProt P02866); assay: compounds binding concanavalin A lectin – biochemical, small-molecule microarray, Alexa647 label, 635 nm, artefact control for SMM control protein annotation, primary screen (AID 1127); conditions: ConA-A647 binding fluorescence, higher = more signal;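 further: z combines 667 nm emission intensity with signal-to-noise across three replicate slides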
Concanavalin-A (Canavalia ensiformis), sequence (P02866 whole entry, looked up): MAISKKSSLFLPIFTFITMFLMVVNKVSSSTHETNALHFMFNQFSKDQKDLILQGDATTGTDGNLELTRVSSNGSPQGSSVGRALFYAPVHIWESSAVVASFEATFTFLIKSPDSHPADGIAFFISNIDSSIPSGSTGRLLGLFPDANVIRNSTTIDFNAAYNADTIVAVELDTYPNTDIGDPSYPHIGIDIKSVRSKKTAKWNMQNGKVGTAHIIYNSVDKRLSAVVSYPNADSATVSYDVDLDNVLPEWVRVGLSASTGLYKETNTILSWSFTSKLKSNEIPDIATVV

Row | Compound | composite z-score [1] | z-score [2] | composite z-score [3] | composite z-score [4] | composite z-score [5] | composite z-score [6] | composite z-score [7] | composite z-score [8] | composite z-score [9] | composite z-score [10] | composite z-score (Albumin (Bos taurus)) | composite Z-score [11] | composite z-score [12] | composite z-score [13] | composite z-score [14] | composite z-score [15] | composite z-score [16] | composite z-score (Sam68 (KHDRBS1)) | composite z-score [17] | composite z-score [18]
1 | COc1ccc(C(=O)Nc2ccc3c(c2)[C@]2(O[C@@H](CCO)[C@H]([Si](C)(C)c4ccc(OC)cc4)[C@H]2C)C(=O)N3Cc2ccccc2)cc1 | 0.958 | -5.23 | 0.793 | 0.475 | 0.57 | -0.13 | 0.0062 | -0.295 | 0.422 | 0.375 | -0.58 | 0.131 (inactive) | -0.242 | -0.135 | 0.0277 | -0.0175 | -0.352 | 1.01 | 0.845 | 0.908
2 | O=C1C2C=CC(C(O)c3ccccn3)N(Nc3ccccc3)C2C(=O)N1c1ccccc1 (stereo not given) | 0.132 | 0.819 | -0.136 | 0.167 | -0.0451 | -0.0758 | -0.291 | 0.0373 | 0.529 | 0.31 | 1.03 | 0.959 (inactive) | -0.0026 | -0.0995 | 0.824 | 0.696 | -0.247 | -0.419 | -0.493 | 0.36
3 | C=CCNC(=O)[C@H]1[C@@H]2C(=O)O[C@@H](c3ccccc3)[C@@H](c3ccccc3)N2[C@@H](c2ccc(O)cc2)[C@]12C(=O)N(C(=O)OCCOC)c1ccc(C#CC3(O)CCCCCC3)cc12 | 0.739 | -0.302 | -0.326 | 0.487 | 0.205 | -0.0445 | 0.0469 | 0.268 | 1.16 | 1.2 | 0.624 | 0.282 (inactive) | 0.207 | -0.0519 | 0.39 | 1.08 | -0.0714 | 1.23 | -0.233 | 0.915
4 | CN(C)C(=O)[C@]1(Cc2ccccc2N=[N+]=[N-])N=C(c2ccc(OCCCO)cc2)O[C@@H]1c1ccccc1CN=[N+]=[N-] | 1.42 | -2.55 | 0.234 | 0.668 | 0.271 | 0.0559 | 0.13 | -0.488 | 0.939 | 0.564 | 0.828 | -0.136 (inactive) | 0.473 | -0.0349 | 0.684 | 2.53 | 0.635 | 1.3 | -0.21 | 0.875
5 | COCC(=C=CC[C@@H](O)c1ccccc1OCCO)C[C@@H](O)COCc1ccccc1 | -0.0562 | -0.868 | -0.522 | 1.16 | 0.0936 | 0.0158 | 0.536 | 0.998 | 2.56 | -0.18 | 0.521 | 0.418 (inactive) | 0.779 | 0.365 | 0.73 | 2.22 | 1.04 | 1.04 | -0.463 | 0.244
6 | C=C(/C(=C/C[C@@H](OC(=O)c1ccncc1)c1cccc(OCCO)c1)c1cc(C(=O)OC)ccc1OC)C(C)C | 0.903 | -2.94 | 0.521 | 0.0576 | -0.412 | -0.101 | 0.131 | 0.0051 | 1.11 | 0.462 | 0.482 | 0.25 (inactive) | 0.19 | -0.0207 | 0.597 | 1.23 | 0.763 | 1.21 | 0.859 | 0.996
7 | COCCOC(=O)N1C(=O)[C@@]2(c3ccccc31)[C@H](c1ccccc1OCCO)N1[C@H](c3ccccc3)[C@H](c3ccccc3)OC(=O)[C@H]1[C@@H]2C(=O)N1CCc2cc(OC)c(OC)cc2C1 | 0.825 | -2.37 | 0.415 | 1.29 | 0.0498 | -0.0161 | 0.399 | 0.194 | 0.561 | 0.91 | -0.274 | 0.511 (inactive) | 0.0833 | -0.0176 | 0.335 | 0.51 | 0.0553 | 1.27 | 0.475 | 1.18
8 | NC(=O)NCC#Cc1ccc2c(c1)[C@]1(C(=O)N2)[C@H](c2ccc(O)cc2)N2[C@H](c3ccccc3)[C@H](c3ccccc3)OC(=O)[C@H]2[C@@H]1C(N)=O | -0.366 | 0.114 | -0.749 | -0.571 | 0.261 | -0.185 | 0.0469 | 0.218 | -0.757 | 0.387 | -0.624 | 0.251 (inactive) | -0.279 | 0.104 | 0.263 | 0.409 | -0.0995 | -0.144 | -0.162 | -0.608
9 | CCCCC(=C=CC[C@H](O)c1ccccc1OCCO)C[C@H](O)c1ccccn1 | 0.0797 | -0.619 | 0.377 | -0.0455 | -0.351 | -0.126 | -0.0769 | -0.388 | 0.934 | 0.697 | 0.0165 | -0.452 (inactive) | 0.0311 | -0.164 | 0.557 | -0.137 | 0.271 | -0.0949 | 0.547 | 0.319
10 | C=CCC(OC(C)=O)[C@@H]1[C@@H](N(Cc2ccc(-c3ccccc3)cc2)C(=O)Cc2ccc(OC)cc2)c2cc(OCCCO)ccc2N1C(=O)c1ccc(-c2ccccc2)cc1 (stereo not given in full) | -0.354 | 0.257 | 0.265 | 0.36 | 0.807 | -0.0718 | -0.229 | -0.174 | 0.609 | 0.544 | -0.146 | -0.427 (inactive) | 0.268 | 0.0224 | 0.204 | -0.0315 | 0.394 | -0.323 | 0.268 | -0.781
11 | CC(C)c1ccc(NN2C(C(O)c3ccccn3)C=CC3C(=O)N(c4ccccc4)C(=O)C32)cc1 (stereo not given) | 1.51 | -0.112 | 0.581 | 1.11 | 0.214 | 0.145 | 0.04 | 1.7 | 1.34 | 0.964 | 0.835 | -0.232 (inactive) | 0.447 | 0.142 | 0.808 | 2.92 | 0.881 | 1.32 | -0.159 | 1.1
